Test results: the supplement of paper PMC3334620
Whole data set: some 33,000 sequences, median “E-score (-0.5 to 0.5)” near -0.056, cut for the highest 2% near 0.38. The sample holds the highest values, similar sequences and a random draw of the others, so the mix is not that of the screen.

Each sequence was assayed against Stb4 (UniProt P50104) (assay: PBM E-score (8-mer binding enrichment) (E-score (-0.5 to 0.5)); higher = stronger / more preferred TF binding). Details: protein concentration: 200 nM; construct: GST-DNA-binding domain.
Summary of the method: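 Detection of bound protein used fluorescent anti-GST, with scans normalised by masliner. The proteins were GST-tagged yeast transcription factors applied at about 100-200 nM to universal all-10-mer Agilent arrays made double-stranded by primer extension. Each ungapped eight-base word, pooled with its reverse complement, was scored with an E-score from the Universal PBM Analysis Suite.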

Sequence of UniProt P50104 (P50104 whole entry, the tested form may be a part): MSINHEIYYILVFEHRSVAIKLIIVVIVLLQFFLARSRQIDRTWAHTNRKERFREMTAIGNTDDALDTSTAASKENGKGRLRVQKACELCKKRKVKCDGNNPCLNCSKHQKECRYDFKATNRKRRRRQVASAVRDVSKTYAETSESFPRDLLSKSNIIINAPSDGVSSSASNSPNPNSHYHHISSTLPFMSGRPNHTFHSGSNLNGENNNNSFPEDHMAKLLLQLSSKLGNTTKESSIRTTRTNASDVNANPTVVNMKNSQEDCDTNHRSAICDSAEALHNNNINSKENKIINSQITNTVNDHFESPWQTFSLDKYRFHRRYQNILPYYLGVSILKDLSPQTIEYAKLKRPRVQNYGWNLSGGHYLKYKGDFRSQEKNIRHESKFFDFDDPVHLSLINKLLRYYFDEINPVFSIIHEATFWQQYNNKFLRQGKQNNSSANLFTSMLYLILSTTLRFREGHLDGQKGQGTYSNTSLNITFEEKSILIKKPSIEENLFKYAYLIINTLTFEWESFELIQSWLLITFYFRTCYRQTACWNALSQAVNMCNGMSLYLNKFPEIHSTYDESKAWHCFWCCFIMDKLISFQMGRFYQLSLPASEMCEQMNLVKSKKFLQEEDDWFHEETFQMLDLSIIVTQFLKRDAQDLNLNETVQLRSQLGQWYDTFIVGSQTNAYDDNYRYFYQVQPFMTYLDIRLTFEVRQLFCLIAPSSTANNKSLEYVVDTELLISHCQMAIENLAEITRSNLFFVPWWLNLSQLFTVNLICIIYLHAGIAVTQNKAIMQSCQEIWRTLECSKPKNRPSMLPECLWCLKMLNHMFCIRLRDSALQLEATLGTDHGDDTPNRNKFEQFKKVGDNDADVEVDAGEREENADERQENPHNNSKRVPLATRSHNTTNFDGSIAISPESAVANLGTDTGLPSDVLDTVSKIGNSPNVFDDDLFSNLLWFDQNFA

Sequence | PBM E-score
GGTCTAAC | 0.0261
AAAAGGAG | -0.0435
GTATCCGA | 0.487
CTTATCGA | -0.105
CGGTCGGC | 0.318
GTGACCAA | -0.203
AGGAAGAA | -0.278
GCCTACGC | -0.306
ATTTCCCA | -0.0128
CGCTCGGA | 0.463
GCGGCTAA | 0.287
ATTGCCGA | 0.451
ACCTTCGG | 0.404
GCGAGATA | 0.026
TACCGGAA | 0.394
ATCCGCAG | 0.285
GGGACCGA | 0.265
AATGGGGC | -0.232
CCGAAAGC | 0.377
GTCATTTA | -0.171
AGCATCAA | -0.15
ACCAGCCG | 0.256
AGATCGGC | 0.189
TCGAGCAA | -0.141
CAATGCCA | -0.241

Sequence | PBM E-score
AGGGTATC | -0.0302
GATTCGGC | 0.393
GAAGTGTA | -0.107
ACATCCAG | -0.261
ATCCGGAG | 0.385
ATTGATCG | 0.0261
GCTTTCAC | -0.148
ACCTGCAC | -0.0938
AAGACTCC | -0.0274
CTCGAGGA | -0.188
GAAACGTC | 0.0218
ATGCTGTC | -0.134
CCTACAAG | -0.104
CTTTCTGA | -0.25
CGATACTC | 0.065
TCCAAAAA | 0.0234
GCTCGGTA | 0.416
CAGCTCCA | -0.265
CAAGCCGA | 0.297
ATTATCCC | 0.0679
CTCCTCGA | -0.284
AGACCCGA | 0.419
AATCTTGC | -0.0133
CCGAAATC | 0.405
CCTATCCA | -0.196

Sequence | PBM E-score
GCGAGCGC | -0.103
CCGAGTTA | 0.34
TTGGCAAA | -0.183
GGAAAGTA | 0.172
CGTCGGAC | 0.269
CCGCGGAA | 0.352
GGGAAACA | 0.175
CCGGCCGA | 0.356
AATTCGAA | -0.191
ACCCTCGC | -0.131
ACATCCCA | -0.0846
CCCGGGTA | 0.407
CAGGAGCA | -0.163
ACGAACGC | -0.15
GATCGGAC | 0.392
CGTTCAGC | -0.00077
ACCCATAG | -0.221
GTTCTCGA | -0.166
AACCGAGC | 0.418
GCACCATA | -0.021
GAGTCCCA | 0.116
AATAACTC | -0.0405
CTGCTAGC | -0.23
GCTCCCCA | -0.311
AAAGAGCT | -0.128

Sequence | PBM E-score
TGAGCTAA | -0.15
TACGGATA | 0.385
CAGGAGTC | -0.0625
CGGAGACG | 0.235
AATACCAT | -0.115
ACTAGGTA | -0.202
GTACCCTA | -0.206
TGCCACCA | -0.374
AGCTGGAT | -0.0862
TCCAACCA | -0.117
GGGAAGCA | 0.0636
GGACGGAA | 0.328
GATCCTTA | -0.0996
CCGAGGTC | 0.424
GGCGCCGA | 0.317
GCCGGATA | 0.409
AAGATGTG | -0.156
GTCGAGAA | -0.277
CGTTCCGC | 0.412
AGCCGAAT | 0.426
CCGCTGAC | 0.0389
TCCCCGAA | 0.37
AACTAAGT | -0.0531
AGGTTCCG | 0.383
GCAACGAC | 0.0391

Sequence | PBM E-score
CATTTCCG | 0.421
ACACCAAT | 0.00344
ACCGGACA | 0.128
GTCAGCGA | -0.138
CACTCTTC | -0.0762
ATTCGGCA | 0.438
ATCCCAAA | 0.0397
GGCCGGAA | 0.371
ATTCCGCA | 0.169
ATCTATTA | 0.0372
GGTTGGAA | 0.12
GCGCATTA | 0.00939
ACCTTCCG | 0.4
GAAGTTGA | -0.085
ATCAGCAC | -0.139
CACCGAAA | 0.201
GCGTCTGA | -0.15
CGGGTAAG | 0.336
GGATTCCA | 0.13
ATCGGTAC | 0.329
ATTCGGAC | 0.373
GCCTCTCA | 0.0652
GTCTAGTA | -0.11
ATTCAACC | 0.00448
CGGCCTGA | 0.0862

Sequence | PBM E-score
GTCGGGGA | 0.225
CCGAACAA | 0.425
CTTCGGAA | 0.485
CCCGCTTA | 0.0362
TAAAACAA | -0.199
CCGGGTCA | 0.276
AGCCGAAG | 0.391
ACCTGGTG | -0.0216
AGCAACTC | -0.0301
GCTTCGTA | -0.25
AGCCCGAA | 0.264
ACGATCCC | 0.192
CGGGAAGC | 0.299
CACAGATG | -0.0862
AGCTCCGG | 0.301
ACGAGCGA | -0.402
GCGAACGC | -0.0479
GTTGCCGA | 0.458
AGTCCCCA | -0.364
AAGGCCTA | -0.225
ACTAAGCG | -0.0604
ACGGATAT | 0.407
ATCGGAGA | 0.272
CATGTTCC | 0.115
ATCGGGTG | 0.366

Sequence | PBM E-score
AAATCATT | -0.067
CACGGACC | 0.114
ACCGGAAA | 0.384
ATCCGAAG | 0.48
ATATCGGA | 0.383
ACGCTCCA | -0.0409
ACGACGCG | -0.0636
GTAACCTA | 0.0635
GGTTCCGA | 0.468
GTCAGGCA | -0.118
GGAGGTAC | 0.112
ATTTGGGG | -0.0633
GAGCCGGA | 0.348
TATCCCCA | -0.185
TATCCGCA | 0.408
ATTCATTC | 0.172
ATGGGCGC | -0.158
ACCCGGAT | 0.374
AGTTCCGA | 0.474
CGTCGGGA | 0.383
AGGCCTCG | 0.221
CCCCCGAC | 0.175
GAAGCCGC | 0.193
CCGGGATA | 0.292
ATCTGACA | -0.0757

Sequence | PBM E-score
ACTTTCCT | -0.22
CATCCGAG | 0.481
ACGGATAG | 0.381
ACGGGGGG | -0.228
TGCACTAA | -0.112
AACCCGAG | 0.406
CGAACGAG | 0.0473
CAGGAATC | -0.0371
CGGAAAGC | 0.386
GGGGTAAC | -0.122
ATAAACCC | 0.0851
AGCCCCTA | -0.139
CCGAACTA | 0.395
ACTGGTAG | -0.226
CGGTGGCC | 0.114
GTCGAATA | -0.181
AGCCCCAC | -0.0851
CACGGAAC | 0.352
GATCCGCA | 0.316
CCCTCGTC | 0.0826
ATTGGGGA | -0.245
TACGGAAA | 0.322
GCTTGAGA | -0.312
AGAGATTC | -0.00647
GCTTGCGA | -0.104

Sequence | PBM E-score
CGTCCTGA | -0.249
CGTTCCCC | -0.014
GTACGCCA | -0.109
CGCGAGCG | -0.016
CAGAGAAG | -0.0211
AGTCGGGA | 0.362
ATTAGCCG | 0.4
GCGCCGAA | 0.388
AGCCGATA | 0.344
ATCATCCC | 0.052
ATCCGGCG | 0.368
CCTAGTAG | -0.0242
CCTAACAA | -0.248
ATTCCGTA | 0.265
AGTCTCGA | -0.0187
CCCGCAAC | 0.228
GCGGATCA | 0.196
AAGGTACA | -0.341
ATGAAGGG | -0.114
CGTGCCGA | 0.405
CCCCCGAA | 0.297
AGATCCGC | 0.291
CATCCGTA | 0.329
CCTCCCGA | 0.387
AGTCTCGC | -0.0759

Sequence | PBM E-score
ATTCCGTC | 0.285
CGCGGCCG | 0.136
AACTCGGA | 0.426
TCGGTTAA | 0.44
ATACCGAA | 0.392
AGACAGCA | -0.0333
AGACCCGC | 0.174
ATAGCCTC | -0.00394
CCTGCCGA | 0.359
GTTTAGAA | -0.0425
CTGAACTC | -0.175
CGGATCCA | 0.36
CCAGTCCG | 0.17
TCCGGGAA | 0.388
AAGGCCTT | -0.207
ATTCCCGC | 0.295
AACTCCGG | 0.352
TACCCGAA | 0.476
AAGGGAGC | -0.0979
CGTCGGAA | 0.452
ATGGGACA | -0.0554
GTCGGGTA | 0.445
ACAGATCG | -0.0736
ACGAGTAC | -0.106
GGAATCAC | 0.244

Sequence | PBM E-score
ACAGCCGG | 0.35
AACCCGAA | 0.387
GCGGCCGA | 0.217
ATGTGCAG | -0.166
AACGGAAG | 0.284
GGCACAAA | 0.104
CCATCGCA | -0.229
CCGAGGCC | 0.436
ATTGGATC | -0.0271
CAATAGGC | -0.0832
ATCTAACA | -0.00015
CCCAATGC | -0.17
TCTAGCAA | -0.0809
AAGGTAGG | -0.0211
ACGAAGAA | -0.0766
GATCCCAC | -0.00608
GGTCGGTA | 0.223
AGGAAACG | -0.164
CGTGACTA | -0.158
ATTTTCGG | 0.423
AATCCGGC | 0.241
GTAGCAAA | -0.0766
AATTTGCC | 0.0997
TGCCGACA | 0.359
AACCTCGA | -0.0623

Sequence | PBM E-score
CCGGGTAG | 0.355
GAACGGAA | 0.346
ATATAGCA | -0.202
CGGAAGTC | 0.414
ATGGCAGC | -0.171
ACGAGTTC | -0.00258
CGGGTAGA | 0.389
GATTGCGC | -0.00733
CCGAGAAC | 0.414
ACCCCGTC | 0.167
CAGCTTTC | -0.0811
AATTCGGG | 0.39
GCCGGACC | 0.196
GTCCCGCA | 0.213
AGGAACGC | -0.097
CCAAGTAC | -0.196
ACAGCATC | -0.102
AGAATGGC | -0.0824
CAGGAACG | -0.144
ACCGGATG | 0.385
AGTTCCGC | 0.324
GCCCGAGC | 0.316
AAGATTTA | 0.0925
TACCAAAA | -0.12
AAGTTCGA | 0.0503

Sequence | PBM E-score
CCCCGGAA | 0.27
TCCAGTCA | -0.0411
AGATTTAG | -0.0774
TCATCCGA | 0.473
CATATGAC | -0.132
AGAGCCGG | 0.24
TCATTGCA | -0.328
CTATCCAA | -0.268
GCCGAGGA | 0.4
GATCCGTA | 0.351
ATAGCCGC | 0.236
CACGGCAG | 0.137
GTCGTGAA | -0.19
CCGCTTTA | 0.138
AGGCTCTA | -0.08
TCGCGTAA | 0.0292
GAATCTTA | -0.0785
AGCCGAGA | 0.436
GTTGGAAA | 0.0285
ACCCCGAG | 0.333
GAATGCGA | 0.0718
ACATAATA | -0.153
GATACCGA | 0.291
CCGAGGCG | 0.398
CATTCCGA | 0.449

Sequence | PBM E-score
CGGTCCCC | 0.141
GCGGTGCA | -0.283
AACATTCA | -0.00804
GCCGAGGC | 0.436
GGGAACCA | -0.0292
TCCGACGA | 0.386
ATTGGGTG | -0.0143
CCCCGAAC | 0.338
GGGAAGAA | 0.0883
GCGGAAAA | 0.332
ACCTCCCT | -0.111
ATCGGACG | 0.289
GCGGTAAA | 0.188
CACCCGAA | 0.436
ACATCCGT | 0.348
AGGTGGGG | -0.0596
AGCATACT | -0.166
AGATCTAG | -0.255
CACAGTGG | -0.0386
